Assay outcomes from PubChem BioAssay.
ALDH1A1 block: qHTS Assay for Inhibitors of Aldehyde Dehydrogenase 1 (ALDH1A1); actives 7.3% (n = 220,000); Potency, µM (titrated, usually from 75.3 µM), without a hit: at the top dose activity, negative = inhibition, most hits filed as inhibitors; Purified ALDH1A1, NADH fluorescence, propionaldehyde substrate;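 further: potency means the concentration at half of the fitted maximal effect; plate controls were no enzyme wells and a reference inhibitor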
PNC assembly inh: High Content Assay for Compounds that inhibit the Assembly of the Perinucleolar Compartment; PC3M PTB-GFP, PNC prevalence imaging, 16 h; stronger effect = lower value; activity change (PNC), negative = inhibition, % at 10 µM; actives 3.1% (n = 140,000); AID 2417, 2010;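 active means readout at or below -70, meaning at least 70% loss of cells showing the perinucleolar compartment, a nuclear body marking cancer cells; inconclusive means readout between -30 and a set limit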;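 further: plate controls were DMSO wells for no effect and camptothecin positive control wells for full effect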
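PC3M cells stably expressing PTB-GFP, 750–1000 cells/well, treated 16 h at 37 °C with compound (23 nl of library stock), in duplicate. After paraformaldehyde fixation and Hoechst stain, imaged at 20x; PNC prevalence scored by image analysis.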
IMPase Li cell: qHTS Assay for Identifying the Cell-Membrane Permeable IMPase Inhibitors: Potentiation with Lithium; CHO-M1 cells, IP1 TR-FRET (IP-One), carbachol + lithium; Potency, µM (highest dose often 59.4 µM), for the others: at the highest dose activity, negative = IMPase inhibition, hits mostly inhibitors; actives 0.35% (n = 210,000); AID 1457, 2008; active means well fitted curve in the direction sought with a large enough effect; inconclusive means small, poorly fitted or top-dose-only effect, or another doubt; inactive means no such curve, though single readings can be large; an effect the other way counts as inactive or inconclusive;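 further: IP1 builds up when IMPase is blocked and the TR-FRET signal falls; potency means the concentration at half of the fitted maximal effect; plate controls were basal vehicle for no effect and high inhibitor control for full effect; nearly all actives have a fitted effect of over 50% in size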
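Lithium-sensitised IP1 accumulation assay; M1-expressing CHO cells treated 30 min at 37C with compound. Competitive antibody detection by time-resolved FRET followed a 10 min room-temperature lysis step.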
HPGD inh: qHTS Assay for Inhibitors of HPGD (15-Hydroxyprostaglandin Dehydrogenase); AID 894, 2007; purified HPGD, NADH fluorescence kinetic, PGE2 substrate; Potency, µM, inactives show at the top dose activity change, negative = inhibition, actives largely listed as inhibitors; actives 4.3% (n = 150,000); further: potency means the concentration at half of the fitted maximal effect
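NADH formation kinetics: reaction with 30 uM PGE2 and 1 mM NAD+ (final), 20 nM enzyme, Tris-HCl pH 8 with Tween 20, after 15 min compound preincubation at room temperature. Fluorescence change, last versus first of five reads.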
IMPase cell inh: qHTS Assay for Identifying the Cell-Membrane Permeable IMPase Inhibitors; Inositol monophosphatase 1 (Rattus norvegicus), P97697; CHO-M1 cells, IP1 accumulation, HTRF TR-FRET ratio; inhibition (IP1 accumulation), % at 46.1 µM; 120,000 tested, under 10 active; AID 901, 2007; active means well fitted curve in the direction sought with a large enough effect in the signal ratio, not every such curve was filed as active; inconclusive means small, poorly fitted or top-dose-only effect, or a change in a side signal; inactive means no such curve, though single readings can be large or run the other way; the % refers to the signal ratio;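 further: cells stimulated with carbachol in lithium chloride buffer; plate controls were DMSO basal wells for no effect and reference inhibitor wells for full effect; higher means more IMPase inhibition seen as more IP1 and lower FRET ratio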
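Measured: the HTRF emission ratio (665/620 nm) plus the 620 nm donor channel, each fitted to the Hill equation to give AC50. Cells were CHO-M1 given compounds up to 46 uM and a 30 min carbachol stimulation at 37C.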
ALOX12 inhib: qHTS Assay for Inhibitors of 12-hLO (12-human lipoxygenase); Polyunsaturated fatty acid lipoxygenase ALOX12 (Homo sapiens), P18054; purified 12-hLO, xylenol orange hydroperoxide absorbance; Potency, µM (series often up to 57.1 µM), for inactives: at the top dose activity change, negative = inhibition, actives largely listed as inhibitors; actives 0.12% (n = 150,000); active means well fitted curve in the direction sought with a large enough effect; inconclusive means small, poorly fitted or top-dose-only effect, or another doubt; inactive means no such curve, though single readings can be large; an effect the other way counts as inactive or inconclusive; further: potency means the concentration at half of the fitted maximal effect; nearly all actives have a fitted effect of over 55% in size
Target sequence (P18054 whole entry, looked up): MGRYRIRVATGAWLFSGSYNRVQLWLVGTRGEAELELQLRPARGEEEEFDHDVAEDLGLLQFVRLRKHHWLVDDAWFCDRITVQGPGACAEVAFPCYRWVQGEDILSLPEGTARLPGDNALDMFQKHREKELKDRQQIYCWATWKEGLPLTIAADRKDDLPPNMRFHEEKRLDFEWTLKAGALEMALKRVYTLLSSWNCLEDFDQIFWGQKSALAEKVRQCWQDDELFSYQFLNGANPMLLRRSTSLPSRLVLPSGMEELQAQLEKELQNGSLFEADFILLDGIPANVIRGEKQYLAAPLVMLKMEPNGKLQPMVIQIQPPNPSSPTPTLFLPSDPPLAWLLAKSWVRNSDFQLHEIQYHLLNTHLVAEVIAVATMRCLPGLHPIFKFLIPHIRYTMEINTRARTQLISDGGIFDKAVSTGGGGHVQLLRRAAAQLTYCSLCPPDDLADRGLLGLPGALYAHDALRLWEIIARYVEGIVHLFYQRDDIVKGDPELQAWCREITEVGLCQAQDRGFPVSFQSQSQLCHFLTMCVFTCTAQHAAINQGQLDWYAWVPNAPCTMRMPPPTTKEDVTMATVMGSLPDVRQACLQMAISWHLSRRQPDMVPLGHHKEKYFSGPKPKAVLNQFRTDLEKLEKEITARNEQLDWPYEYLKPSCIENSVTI
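Purified human 12hLO (150 nM), preincubated 15 min with compound, then 40 uM arachidonic acid for 30 min, room temperature, Hepes pH 7.0 with 0.01% Triton X-100. Hydroperoxide detected by ferrous iron/xylenol orange; 573/405 nm absorbance ratio gives reaction progress.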
The depositor's hits bear a star; ? = inconclusive; . = not tested or not shown; [ ] = dose if it differs, or a comment. A selection: hits, their analogues and other compounds. The true share with any hit is near 11%. Unless noted, the call rests on the fitted dose curve; in most records, active means well fitted inhibition curve with a large enough effect (not every such curve was filed as active); inconclusive means small, poorly fitted or top-dose-only effect, or another doubt; inactive means no such curve, though single readings can be large or run the other way. Unless noted, on the % scale 0 is the no-effect control and ±100 the full control effect.

SMILES	ALDH1A1 block	PNC assembly inh	IMPase Li cell	HPGD inh	IMPase cell inh	ALOX12 inhib
O=C(NC(=S)N1CCN(c2ccc([N+](=O)[O-])cc2)CC1)c1ccccc1Cl	?	.	14%	.	.	.
COc1ccc(OCC(=O)N2c3ccc(C)cc3C3CN(C)CCC32)cc1 (centres undefined)	11%	.	5%	.	.	.
C=C(C)[C@H]1CC[C@]2(C(=O)O)CC[C@]3(C)[C@@H](CC[C@H]4[C@@]5(C)CC[C@@H](O)C(C)(C)[C@@H]5CC[C@@]43C)[C@H]12	11%[20.9 µM]	.	2%	-11%	2[20.6 µM]	-3%[25.6 µM]
CC1=C(C(=O)Nc2ccccc2)C(c2cccc(O)c2)n2nc(-c3ccccc3Cl)nc2N1 (centres undefined)	.	.	.	.	-2	.
O=C(CSc1ccccc1)NCc1ccco1	6%	-5	5%	28µM*	2	-6%
CC1(C)CC(=O)c2sc(NC(=O)C3COc4ccccc4O3)nc2C1 (centres undefined)	16µM*	?	2%[38.3 µM]	-17%	-21	1%
CCOC(=O)c1ccc(N2C(=O)c3n[nH]c(C)c3C2c2ccc(OC)cc2OC)cc1 (centres undefined)	-5%	-119*	17%	-29%	13	0%
O=C(CN1CCc2ccccc21)NCc1ccc2c(c1)OCO2	?	-19	2%	-18%	.	0%
Clc1ccc(Cc2nn3c(Cn4nnc5ccccc54)nnc3s2)cc1	22µM*	?	4%	22µM*	1	-3%
O=C(CSc1nnc(-c2ccccc2F)o1)N1CCc2ccccc21	.	.	.	.	19	.
COc1ccc(C(=O)NC(=S)Nc2nnn(C)n2)cc1	11µM*	-8	-6%	-30%	.	0%
N#Cc1nc(COc2cccc(Cl)c2)oc1NCCc1ccccc1	.	.	.	.	-1	.
COc1ccccc1N1CCN(C(=O)CSc2nc3ccccc3o2)CC1	8.9µM*	-82*	15%[38.3 µM]	-3%	-2	-3%
CN(Cc1ccco1)c1cc(-c2cccc(C#N)c2)ncn1	?	.	7%	.	.	.
O=c1cc(O)n(-c2ccc(F)cc2)c(=S)[nH]1	4%	-18	-22%[38.3 µM]	28µM*	4	-23%
CCN(CCCNC(=O)COc1cc(=O)n(CC)c2ccccc12)c1ccccc1	1%	-100*	10%	-12%	9	1%
CCc1cc(C(C)=O)c(O)cc1OCCCCCC(C)(C)c1nn[nH]n1	?	.	4%	20µM*	.	-4%
CC(C)(CO)[C@@H](O)C(=O)NCCCO	2%	.	-12%	-11%	0	-1%[0.00818 µM]
CCOC(=O)c1nc(Nc2ccc(C(=O)OCC(C)C)cc2)c2ccccc2n1	.	.	.	.	2	.
CC(C)(C)C1CCc2onc(C(=O)N3CCOCC3)c2C1 (centres undefined)	25µM*	-10	32%[38.3 µM]	-16%	?	2%
Cc1ccc(/C=C/C2=Cc3c(sc(NC(=O)CSc4n[nH]c(N)n4)c3C#N)C(C)(C)C2)o1	0.79µM*	-3	12%[38.3 µM]	?	-5	?
Cn1cc(Cl)c(C(=O)N/N=C/c2ccc(OS(=O)(=O)c3ccccc3)cc2)n1	?	-100*	17%	?	5	10%
CSc1ccc(S(=O)(=O)NCc2ccc(Cl)cc2Cl)cc1	25µM*	?	3%[38.3 µM]	-7%	8	-13%
O=C(CN1CCN(c2ccc(O)cc2)CC1)Nc1ccc(SC(F)F)cc1	8.9µM*	-3	15%	-7%	.	-17%
Cc1nc2ccccc2c(=O)n1NC(=O)C1CC1	-7%	.	-2%	.	.	.
SMILES	ALDH1A1 block	PNC assembly inh	IMPase Li cell	HPGD inh	IMPase cell inh	ALOX12 inhib
COC(=O)CCC(=O)c1oc2ccccc2c1NC(=O)CCCN1C(=O)c2ccccc2C1=O	7%	0	-9%[38.3 µM]	-12%	1	-1%
CCOc1ccc(NC(=O)C(c2ccccn2)N(C(=O)CCl)c2ccc(OC)cc2)cc1 (centres undefined)	-7%	8	21%	-11%	-3	-8%
CC[C@H](CC[C@@H](C)C1CC[C@H]2[C@@H]3CC=C4C[C@@H](O)CC[C@]4(C)[C@H]3CC[C@]12C)C(C)C (some centres undefined)	1%	.	3%	-6%	0	-5%
CCc1cc2ccccc2nc1SCC(=O)Nc1cc(C)on1	?	14	10µM*	-28%	-10	-2%
Cc1cc2oc(=O)cc(CN3CCc4ccccc43)c2cc1Cl	-5%	-14	13%[38.3 µM]	-20%	13	-28%
Cc1ccc(-n2nnc3c(=O)n(Cc4cccc(C)c4)cnc32)cc1	4%	-18	22%[38.3 µM]	4µM*	9	-3%
Cc1ccc(/C=C2\SC(N3CCN(C(c4ccccc4)c4ccccc4)CC3)=NC2=O)o1	-6%	-24	26%	3.5µM*	.	-12%
COc1ccc2c(C)c(C)c(=O)oc2c1OC	?	.	6%	.	.	.
CC(C)c1onc(C(=O)Nc2sc3c(c2C#N)CCC3)c1[N+](=O)[O-]	13µM*	.	1%	.	.	.
Cn1cccc1C(=O)N1CCC2(CC1)CCN(c1ccc(-c3ccccc3)cc1)CC2	10%	.	11%	3%	.	-3%
N#Cc1ccccc1Sc1ccccc1C(=O)OCc1nnc(-c2ccccc2)o1	-4%	-5	29%[38.3 µM]	8.9µM*	17	0%
Cc1cccc(NC(=S)NCC23C=CC(O2)C2C(=O)N(c4ccc(Cl)cc4)C(=O)C23)c1 (centres undefined)	1.4µM*	40	7%	-27%	.	-12%
O=C(NCC1COc2ccccc2O1)c1ccccc1 (centres undefined)	8%	-21	-5%[38.3 µM]	?	-17	1%
CCN(CC)C(=O)c1sc2[nH]c(=S)n(-c3ccccc3)c(=O)c2c1C	?	88	?	28µM*	-11	0%
Cc1cc(=O)oc2ccc(OCC(=O)N3CCc4ccccc43)cc12	16µM*	13	-1%[38.3 µM]	-20%	-5	-3%
CCN(CC)S(=O)(=O)c1cccc(-c2nnc(SCC(=O)NCCC3=CCCCC3)n2N)c1	?	-17	14%[38.3 µM]	-2%	5	-6%
N#Cc1c(NC(=O)CN2CCCCC2)sc2c1CCC2	-7%	-9	1%[38.3 µM]	-8%	-6	-10%
Cc1ccc(-c2nc3ncccn3c2Nc2ccc3c(c2)OCO3)o1	?	-119*	35%	-20%	19	-5%
CCOC(=O)C1=C(C)N=C2SCCC(=O)N2C1c1ccc(OCc2ccccc2)cc1 (centres undefined)	.	.	.	.	4	.
